Screening data as filed in PubChem.
LANA-H2B inh: blocks KSHV LANA binding to histone H2A/H2B; Q9QR71; cell-free LANA-H2A/H2B peptide, fluorescence polarization; inhibition, % (concentration not given with the values); 320,000 compounds, 0.6% hits; AID 2629; in the data active means inhibition mostly above about 10%, no sharp cut-off; inactive means mostly below about 6.7%
BCLXL inh: inhibitors of human Bcl-xL. Q07817. GST-Bcl-xL / FITC-Bim BH3 peptide fluorescence polarization. inhibition, % at 10.9 µM. 320,000 compounds, 0.7% hits. AID 2129;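 active means inhibition above the mean of all tested compounds plus 3 SD, cutoff set per campaign, cut at about 30% in these data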;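 further: inhibitors lower millipolarization by displacing the labeled peptide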
Target sequence (Q07817 whole entry, looked up): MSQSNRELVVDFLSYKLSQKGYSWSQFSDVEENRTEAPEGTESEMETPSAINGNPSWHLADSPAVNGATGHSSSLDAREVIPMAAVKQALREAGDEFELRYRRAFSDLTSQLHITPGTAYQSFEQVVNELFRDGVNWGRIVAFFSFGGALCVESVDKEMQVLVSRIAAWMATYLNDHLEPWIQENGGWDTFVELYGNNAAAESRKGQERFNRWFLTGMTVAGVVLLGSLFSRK
Yeast superoxide: lowers age-related superoxide in aged yeast cells | S. cerevisiae aged cells, superoxide DHE fluorescence; hits give low values | superoxide response (% of plate mean), % at 10 µM | 330,000 compounds, 0.18% hits | AID 2690;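 active means superoxide response under a set limit, about three screen SD below normal, cut at about 65% in these data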;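 further: yeast aged for seven days with compound at 30 °C before DHE staining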
MCL1-BIM inh: MCL1-BIM-BH3 interaction inhibition (human); 320,000 compounds, 0.68% hits; GST-MCL1 / FITC-Bim-BH3 fluorescence polarization; inhibition, % at 10.9 µM;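 active means inhibition above the mean inhibition of all tested compounds plus 3 SD, set per campaign, cut at about 40% in these data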;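 further: higher means more loss of mP so more displacement of Bim peptide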
Target sequence (Q07820 whole entry, looked up): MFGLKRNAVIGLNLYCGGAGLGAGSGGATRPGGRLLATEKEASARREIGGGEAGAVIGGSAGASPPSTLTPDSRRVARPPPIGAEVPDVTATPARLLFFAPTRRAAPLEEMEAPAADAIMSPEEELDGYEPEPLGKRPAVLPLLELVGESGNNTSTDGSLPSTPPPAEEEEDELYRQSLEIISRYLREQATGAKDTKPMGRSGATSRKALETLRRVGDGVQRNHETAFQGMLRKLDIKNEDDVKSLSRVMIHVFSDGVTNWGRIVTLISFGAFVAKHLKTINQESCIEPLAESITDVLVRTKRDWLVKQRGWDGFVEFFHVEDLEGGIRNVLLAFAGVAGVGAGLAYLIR
GLD-1 RNA inh: GLD-1-TGE RNA interaction inhibition (C. elegans); inhibition, % at 5.96 µM; purified GLD-1 + fluorescein TGE RNA, fluorescence polarization; Q17339; 320,000 compounds, 0.44% hits;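 active means percent inhibition above a per-plate cutoff, the plate mean of test compounds plus 3 SD, cut at about 30% in these data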
MEX-5 binding: C. elegans MEX-5 TCR-2 RNA binding activity. Q9XUB2. MEX-5/FITC-TCR2 RNA binding, fluorescence polarization; hits give low values. activity score (negative = inhibition of binding), % at 10 µM. 300,000 compounds, 0.38% hits;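 active means inhibition past about -25% in most replicates, and total fluorescence under double the plate's negative control median, limit read from the data; inconclusive means replicates evenly split on the limit, or fluorescence at least double controls; inactive means too little inhibition in most replicates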
Numbers stand for hits; 0 = inactive; ? = inconclusive; - = no result given; + = active, no number. Sampled rows, rich in hits. Any-hit rate of the full collection: about 1.9%.

SMILES	LANA-H2B inh	BCLXL inh	Yeast superoxide	MCL1-BIM inh	GLD-1 RNA inh	MEX-5 binding
COc1ccc(C2=NN3C(=O)c4c(ccc(OC)c4OC)C3C2)cc1 (stereo unspecified)	38.5	0	0	0	0	0
NC(=O)C1(N2CCCCC2)CCN(Cc2nc(-c3cccs3)no2)CC1	0	0	0	0	0	-34.6
CCOC(=O)c1c(C)[nH]c(O)c1C=Nc1ccc(C(F)(F)F)cc1	0	0	0	0	37	0
COc1ccc(NC(C)=O)cc1S(=O)(=O)NCCc1ccccn1	30	0	0	0	0	-
COc1ccc(CNC(=S)Nc2cccc(F)c2)cc1	0	0	0	0	0	0
CC(=O)N(C1=C(Cl)C(=O)c2ccccc2C1=O)C1CCCCC1	0	0	0	0	0	-48
CC1CC(C)CN(C(=O)Cn2nnc(-c3ccccc3)n2)C1 (stereo unspecified)	0	0	0	0	0	0
CSc1nc(O)c(N=Nc2ccc(F)cc2F)c(=O)[nH]1	0	37	0	42	0	0
COc1ccccc1-c1nnc(SCC(=O)Nc2oc(C)c3c(C)n[nH]c(=O)c23)n1C	0	0	0	0	0	0
CC(C)(C)c1ccc(/C=C2\Oc3cc(O)ccc3C2=O)cc1	0	0	0	0	0	-27.5
Cc1[nH]c(-c2ccco2)nc1C(=O)O	15	0	0	0	0	0
COC(=O)c1ccc2c(c1)NC(=O)C(N1CCCC1)S2 (stereo unspecified)	0	0	0	0	0	0
COc1ccc(CN2CNc3nc4ccccc4n3C2)cc1	22	0	0	0	0	0
CC(C)c1cc(=O)oc2c3c4c(cc12)CCCN4CCC3	0	0	0	0	44	0
COc1cc(S(=O)(=O)Nc2c(C)cc(C)cc2C)ccc1Cl	0	0	0	0	0	0
O=C1C=C(c2ccc3ccccc3c2)C[C@@H](c2ccc(F)cc2)C1	21.3	0	0	0	0	-
COC(=O)c1cc(OC)nc(OC)c1	25.0	0	0	0	0	0
CCCN1C(=O)/C(=C\C=C2\N(CC)c3ccccc3C2(C)C)SC1=S	-	-	-	-	-	0
Cc1ccc(CN2CC(C(=O)Nc3ncccc3C)CC2=O)cc1 (stereo unspecified)	0	0	0	0	0	0
Cc1cc(C)c(C)c(S(=O)(=O)NC(C(=O)NCCc2ccco2)C(C)C)c1C (stereo unspecified)	0	0	0	0	0	-
CNc1ccc(Br)cc(C(=O)/C=C/c2ccc(OC)cc2)c1=O	0	0	0	0	0	0
COc1ccc(/C=C2\SC(=S)N(CCC(=O)NC3CCCC3)C2=O)cc1OC	0	0	0	0	0	-27.0
c1ccc2sc(N3CCN(Cc4nnnn4CC4CCCO4)CC3)nc2c1 (stereo unspecified)	0	0	0	0	0	0
O=C(NCc1cccnc1)c1cccc(S(=O)(=O)Nc2cccc(Cl)c2)c1	0	0	0	0	0	-
CCC/C=N/NC(=O)C1COc2ccccc2O1 (stereo unspecified)	0	98	0	0	0	0
SMILES	LANA-H2B inh	BCLXL inh	Yeast superoxide	MCL1-BIM inh	GLD-1 RNA inh	MEX-5 binding
COc1ccc(C2(CNC(C)=O)CCCC2)cc1OC	0	0	0	0	0	0
CCOc1cc2c3c(c1)C(C)=CC(C)(C)N3C(=O)C2=O	13.3	0	0	0	0	0
CCOC(=O)C1=C(c2ccccc2)NC(=O)NC1c1ccsc1 (stereo unspecified)	0	-	0	-	-	0
C=CCn1c(SCC(=O)NNC(=O)Nc2ccc(C)cc2)nnc1-c1ccccc1	0	0	0	0	0	0
CCC(Oc1ccccc1)C(=O)N1CCN(S(=O)(=O)c2ccccc2)CC1 (stereo unspecified)	0	0	0	0	0	-
Cc1ccc(O)c(-c2cc(C(=O)Nc3ccc(S(=O)(=O)Nc4nccc(C)n4)cc3)[nH]n2)c1	78	0	0	0	0	-29
Cc1cc(-c2csc(N)n2)c(C)n1CCc1ccccc1	0	0	0	0	0	0
Cc1cccc2cc3c(N)c(C#N)sc3nc12	0	34.8	0	0	0	0
COc1cc(NC(=O)Cn2ncc3c2-c2ccccc2OC3)cc(OC)c1OC	0	172.1	0	0	0	0
COc1cc(OC)c2c(O)c3c(c(-c4c5c(c(O)c6c(OC)cc(OC)cc46)CO[C@@H](C)[C@H]5O)c2c1)[C@H](O)[C@H](C)OC3	0	0	0	56	0	?
O=C(Nc1ccc2c(c1)OCCO2)c1ccccc1F	0	0	0	0	0	0
C=CCn1c(SCC(=O)Nc2ccc(-c3nc4ccc(C)cc4s3)cc2)nnc1-c1ccccc1	159	0	0	0	0	0
CN1CCN(C2=Nc3cc(Cl)ccc3Nc3ccccc32)CC1	0	0	0	0	0	0
Cc1ccc(CN2C(=O)CCC2C(=O)NCc2cccnc2)cc1 (stereo unspecified)	18.3	0	0	0	0	0
Fc1ccc(Oc2nc(-c3ccccc3)nnc2C(F)(F)F)cc1	10	0	0	0	0	0
Nc1c(N2CCOCC2)cc(Cl)c2nonc12	0	0	0	0	0	0
CCOC(=O)C1CCCN(c2c(NCCCN(CC)c3ccccc3)c(=O)c2=O)C1 (stereo unspecified)	17	0	0	0	0	0
COc1cc(NC(=O)COc2cccc3c2OC(C)(C)C3)cc(OC)c1OC	33.6	0	0	0	0	-
OCCOCCOc1ccc(-c2nn[nH]n2)cc1	0	0	0	0	0	0
O=c1ccc2[n+]([O-])c3ccc(O)cc3oc-2c1	-	-	-	-	-	-81.2
CC(=O)N1c2ccc(Cl)cc2C2C=CCC2C1c1cccc2ccccc12 (stereo unspecified)	0	0	0	0	0	-
Cc1cc(C)c(NC(=O)c2cc(C(=O)O)ccc2C(=O)O)c([N+](=O)[O-])c1	12.0	0	0	0	0	0
COC(=O)CC1=C(C(=O)OC)C(c2ccncc2)C(C#N)=C(N)O1 (stereo unspecified)	0	0	0	0	0	0
Cc1c(Cc2ccccc2)sc(/N=C/c2ccc3ccccc3c2)c1C(N)=O	+	0	0	0	0	-
CCN1C[C@@H]2[C@@H]3C(=O)N(C)C(=O)[C@@H]3[C@](C)(C(=O)OC)N2C1=NC	-	-	0	-	-	-
CC(Sc1ncccn1)C(=O)NC1(C#N)CCCCC1 (stereo unspecified)	18	0	0	0	0	-
O=C(COC(=O)c1ccncc1)Nc1cccc2ccccc12	0	-	0	-	0	-
